Bioassay records: PubChem BioAssay, The Scripps Research Institute Molecular Screening Center
Hits are enriched below; roughly 3.4% of the tested compounds scored in any of these assays.
GPR151 activ – activators of human GPR151; PathHunter beta-arrestin GPR151 cells, luminescence; activation, % at 11.2 µM; 1% of 650,000 active; AID 1508602; in the data active = activation above about 4.9%;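 also: 0% = median of compound wells and 100% = cells with positive control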
Target sequence (Q8TDV0 whole entry, looked up): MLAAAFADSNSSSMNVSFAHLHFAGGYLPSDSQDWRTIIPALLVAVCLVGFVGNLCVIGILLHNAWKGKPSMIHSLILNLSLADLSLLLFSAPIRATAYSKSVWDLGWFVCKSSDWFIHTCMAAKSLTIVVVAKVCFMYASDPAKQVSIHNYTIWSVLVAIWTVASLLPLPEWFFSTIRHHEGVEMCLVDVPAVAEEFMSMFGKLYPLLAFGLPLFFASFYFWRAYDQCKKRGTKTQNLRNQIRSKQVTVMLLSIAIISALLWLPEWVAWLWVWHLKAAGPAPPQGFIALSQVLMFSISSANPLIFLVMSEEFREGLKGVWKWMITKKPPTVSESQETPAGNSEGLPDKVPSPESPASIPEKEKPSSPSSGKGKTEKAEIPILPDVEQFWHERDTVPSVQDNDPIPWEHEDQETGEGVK
MITF inh – blocks human microphthalmia-associated transcription factor. AlphaScreen MITF homodimerization, bead proximity signal. inhibition, % at 2.6 µM. 0.91% of 650,000 active. O75030; in the data active = inhibition above about 50%;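 also: 0% = vehicle wells with protein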
FBW7 activator – human FBW7 E3 ligase activation, primary screen | AlphaScreen FBW7–phospho-cyclin E peptide binding, activator screen | Q969H0 | 0.13% of 650,000 active | AID 1259310 | normalized activity (activation), % at 26.1 µM; in the data active = normalized activity above about 1.9%;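 also: purified mutant Fbw7 with reduced substrate affinity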
TEAD-YAP inh – TEAD-YAP interaction inhibition; HEK-TIYL cells, TEAD-Gal4/YAP UAS-luciferase luminescence; inhibition, % at 9.12 µM; 1.4% of 640,000 active; in the data active = inhibition above about 32%;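 also: 0% = median of test compound wells and 100% = reference inhibitor wells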
Active calls of the source: *.

Screening CC(C)n1nnnc1C(c1ccc(F)cc1)N1CCN(Cc2ccccc2)CC1 (stereo not drawn) returned GPR151 activ 1, MITF inh 9, FBW7 activator 0 and TEAD-YAP inh 6.
O=C1NC(=S)N/C1=C\c1ccc(-c2cccc([N+](=O)[O-])c2)o1 was read as GPR151 activ -1, MITF inh -5, FBW7 activator 0 and TEAD-YAP inh -3.
`Clc1ccc(Nc2ncn(-c3ccnc(Nc4ccc(N5CCOCC5)cc4)c3)n2)cc1` gave GPR151 activ 0, MITF inh 2, FBW7 activator 0 and TEAD-YAP inh 18.
`O=C(N/N=C\c1cc(Cl)ccc1O)c1cccs1` gave GPR151 activ 2, MITF inh 35, FBW7 activator -1 and TEAD-YAP inh 43*.
`CCN1CCN(C(=O)c2cc3c(=O)[nH]c4ccc(C)cc4c3s2)CC1` gave GPR151 activ 1, MITF inh 18, FBW7 activator 0 and TEAD-YAP inh 37*.
COC(=O)c1cccc(NS(=O)(=O)c2ccc(C)cc2)c1 was read as GPR151 activ 0, MITF inh 6, FBW7 activator 0 and TEAD-YAP inh 53*.
CN(C)c1ccc(/C=N/NC(=O)C2=CCN(Cc3ccccc3)CC2)cc1 was read as GPR151 activ 0, MITF inh -10, FBW7 activator 0 and TEAD-YAP inh 8.
For O=c1[nH]c(CN2CCCCC2)nc2sc3c(c12)CCC3 the results were GPR151 activ -1, MITF inh -1, FBW7 activator 1 and TEAD-YAP inh 3.
`COc1ccc(-c2nc(-c3ccncc3)no2)cc1` gave GPR151 activ 0, MITF inh 2, FBW7 activator 0 and TEAD-YAP inh -43.
COc1ccc(/C=N/NC(=O)COc2cc(C)ccc2C(C)C)cc1O was read as GPR151 activ 1, MITF inh 1, FBW7 activator 0 and TEAD-YAP inh 63*.
For O=NN(CCc1ccncc1)c1ccc(OCc2ccccc2)cc1 the results were GPR151 activ 0, MITF inh 1, FBW7 activator 0 and TEAD-YAP inh 38*.
Screening CCC(CC)C(=O)N1CCCc2ccccc21 returned GPR151 activ 1, MITF inh -29, FBW7 activator 0 and TEAD-YAP inh 1.
For O=C(N/N=C/c1cccc(O)c1O)c1ccc(O)cc1 the results were GPR151 activ -1, MITF inh 57*, FBW7 activator -1 and TEAD-YAP inh -9.
Screening CCCNc1nc(Nc2ccccc2)nc2c1ncn2-c1ccccc1 returned GPR151 activ -1, MITF inh -8, FBW7 activator 0 and TEAD-YAP inh -6.
For O=C(Nc1cccc2ccccc12)c1cc([N+](=O)[O-])ccc1Cl the results were GPR151 activ 2, MITF inh 14, FBW7 activator 0 and TEAD-YAP inh 60*.
Screening O=C(Cc1cn2ccsc2n1)N/N=C/c1ccc(O)c(O)c1O returned GPR151 activ 0, MITF inh 78*, FBW7 activator -1 and TEAD-YAP inh -4.
Screening Cn1cc(-c2ccc3cnc(Nc4ccc(-n5cnc(N6CCOCC6)n5)cc4)nc3c2OCCN2CCOCC2)cn1 returned GPR151 activ -2, MITF inh 33, FBW7 activator 0 and TEAD-YAP inh 96*.
For CCCN1CCC(=NNC(=O)c2cccc(Br)c2)CC1 the results were GPR151 activ 0, MITF inh 10, FBW7 activator 0 and TEAD-YAP inh -30.
For CCOC(=O)c1ccccc1NC(=O)c1sc(N)c(C(=O)OCC)c1C the results were GPR151 activ 1, MITF inh 22, FBW7 activator 0 and TEAD-YAP inh 54*.
For CC1(C)Cc2nc3sc4c(N5CCNCC5)ncnc4c3cc2CS1 the results were GPR151 activ -1, MITF inh 15, FBW7 activator 0 and TEAD-YAP inh 44*.
`O=C(CCCOc1ccc(Cl)cc1Cl)NNC(=O)Nc1ccc(F)cc1` gave GPR151 activ 1, MITF inh 7, FBW7 activator 0 and TEAD-YAP inh -1.
CCc1ccc(-n2nnnc2SCC(=O)Nc2nc3c(s2)CCCC3)cc1 was read as GPR151 activ 2, MITF inh 9, FBW7 activator 0 and TEAD-YAP inh 3.
For O=C(O)c1cc(N/N=C/c2ccc([N+](=O)[O-])cc2)ccc1Cl the results were GPR151 activ 1, MITF inh 6, FBW7 activator -1 and TEAD-YAP inh -73.
O=C(CCc1ccccc1)Oc1ccccc1NC1=NS(=O)(=O)c2ccccc21 was read as GPR151 activ 2, MITF inh 8, FBW7 activator 0 and TEAD-YAP inh 1.
O=C(CCCC(=O)N(CC(=O)NC1CCCCC1)Cc1ccccc1)Nc1ccccn1 was read as GPR151 activ 0, MITF inh 13, FBW7 activator 0 and TEAD-YAP inh 6.
Screening O=C(CC(Sc1cccc2cccnc12)c1ccc(OC(F)F)cc1)c1ccco1 (stereo not drawn) returned GPR151 activ -2, MITF inh -14, FBW7 activator -2 and TEAD-YAP inh 51*.
`O=C(COc1ccccc1Cl)N/N=C/c1ccc(F)cc1` gave GPR151 activ -1, MITF inh -7, FBW7 activator 0 and TEAD-YAP inh -8.
Screening C=CCn1cc(/C=c2\sc3n(c2=O)C(c2ccc(Cl)cc2)C(C(=O)OCC)=C(C)N=3)c2ccccc21 (stereo not drawn) returned GPR151 activ 1, MITF inh 16, FBW7 activator 0 and TEAD-YAP inh -1.
For N#Cc1ccccc1OCC(=O)N/N=C/c1ccc(O)c([N+](=O)[O-])c1 the results were GPR151 activ 1, MITF inh -6, FBW7 activator 0 and TEAD-YAP inh -14.
OCCN1CCN(C(c2ccc(Cl)cc2)c2ccc3cccnc3c2O)CC1 (stereo not drawn) was read as GPR151 activ 0, MITF inh 21, FBW7 activator 0 and TEAD-YAP inh 74*.
Screening CCOC(=O)C(C)Oc1ccc2cc(-c3ccccc3)c(=O)oc2c1 (stereo not drawn) returned GPR151 activ -4, MITF inh -4, FBW7 activator 2.3* and TEAD-YAP inh 18.
`CC(C)Oc1ccccc1/C=C1/SC(N2CCN(C)CC2)=NC1=O` gave GPR151 activ -1, MITF inh -7, FBW7 activator 0 and TEAD-YAP inh -8.
`CC(C)C(CO)Nc1nccn2c(-c3cccc(NS(C)(=O)=O)c3)cnc12` (stereo not drawn) gave GPR151 activ -1, MITF inh -8, FBW7 activator -1 and TEAD-YAP inh 55*.
Screening O=C(Nc1cccc(C(F)(F)F)c1)c1nn2c(C(F)(F)F)cc(-c3ccccc3)nc2c1Cl returned GPR151 activ 0, MITF inh 16, FBW7 activator 0 and TEAD-YAP inh -6.
`CCN1CCc2c(sc(NC(=O)c3ccc(S(=O)(=O)N(CC)CC)cc3)c2-c2nc3ccccc3s2)C1` gave GPR151 activ 0, MITF inh 5, FBW7 activator 0 and TEAD-YAP inh -1.
For C=CCNC(=O)c1cc(-c2ccc(O)cc2)on1 the results were GPR151 activ -1, MITF inh 6, FBW7 activator 0 and TEAD-YAP inh 34*.
